Source: PubChem BioAssay (National Center for Advancing Translational Sciences (NCATS))
Rows were chosen to be rich in hits. Some 12% of all compounds tested hit in one or more screens of this group.
JMJD2A Tudor inh – JMJD2A Tudor domain (human) inhibition; O75164; AlphaScreen JMJD2A-Tudor / H3K4me3 peptide binding; Potency, µM (highest dose often 114 µM), hits mostly inhibitors; 4.4% of 390,000 active; note: nearly all actives have a fitted effect of over 50% in size
G9a inh – inhibitors of human histone lysine methyltransferase G9a; Potency, µM (doses to about 102 µM), most hits filed as inhibitors; G9a H3K9 monomethylation, AlphaScreen, 2 h; Q96KQ7; 8.8% of 350,000 active; note: nearly all actives have a fitted effect of over 75% in size
Target sequence (Q96KQ7 913-1193 limits assumed): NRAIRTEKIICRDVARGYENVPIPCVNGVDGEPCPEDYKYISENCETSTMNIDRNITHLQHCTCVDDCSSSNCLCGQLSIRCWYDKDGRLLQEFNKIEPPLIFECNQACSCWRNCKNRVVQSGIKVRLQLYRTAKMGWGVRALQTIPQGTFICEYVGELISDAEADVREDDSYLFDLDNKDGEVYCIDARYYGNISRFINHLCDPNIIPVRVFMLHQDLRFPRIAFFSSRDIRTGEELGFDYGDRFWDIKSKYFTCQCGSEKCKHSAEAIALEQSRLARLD
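Enzyme 20 nM + cpd, 15 min RT; add b-H3K9 pep 500 nM / SAM 20 uM; 2 h RT; anti-H3K9me1 Ab 0.5 ug/mL + SA donor / anti-rabbit acceptor beads 20 ug/mL each, 10 min; AlphaScreen read.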
HP1b chromo inh – blocks HP1-beta chromodomain binding to methylated histone tails | AlphaScreen HP1-beta / biotin-H3K9me3 peptide binding | Potency, µM (top dose mostly 114 µM), actives largely listed as inhibitors | 0.56% of 390,000 active; note: nearly all actives have a fitted effect of over 70% in size
Target sequence (P83916 whole entry, looked up): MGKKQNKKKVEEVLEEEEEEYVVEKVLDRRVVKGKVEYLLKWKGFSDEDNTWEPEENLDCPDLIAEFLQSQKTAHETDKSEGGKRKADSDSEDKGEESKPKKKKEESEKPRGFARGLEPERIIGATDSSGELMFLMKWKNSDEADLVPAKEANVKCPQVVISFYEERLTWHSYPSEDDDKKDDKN
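HP1-beta protein (50 nM final) preincubated 30 min at room temperature with biotinylated H3(1-18)K9me3 peptide (50 nM) in PBS pH 7.4, 0.01% Tween-20, then compound added for 30 min. AlphaScreen streptavidin donor/nickel chelate acceptor beads (10 ug/mL final), 30 min dark, luminescence read.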
BAZ2B inh – blocks human BAZ2B | Q9UIF8 | AlphaScreen BAZ2B-H3K14Ac peptide displacement | Potency, µM (series often up to 114 µM), most hits filed as inhibitors | 4.4% of 360,000 active | AID 504333; note: nearly all actives have a fitted effect of over 60% in size
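Compounds, titrated to a top concentration of 110 uM, were incubated 30 min at room temperature with preformed BAZ2B/acetyl-K14 H3 peptide complex (50 nM each). Proximity signal was measured by AlphaScreen after 20 min with beads.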
Sfp PPTase inh – Sfp phosphopantetheinyl transferase inhibition; Q9F4F7; Biochemical Sfp PPTase activity, qHTS; Potency, µM, usual class: inhibitors; 3.5% of 310,000 active; AID 1490;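 note: the enzyme is Sfp with the accession as filed and its product quenches rhodamine fluorescence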
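Fluorescence-quenching assay: 15 nM Sfp-PPTase preincubated 15 min at room temperature with compound, then 5 uM rhodamine-CoA and 12.5 uM BHQ-2-labelled YbbR peptide added. Fluorescence (ex 525/em 598 nm) read at start and after 30 min; difference gives rate.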
Numbers stand for hits; n = inactive; u = inconclusive; x = not tested or not shown; [ ] = another dose, or the depositor's remark. Calls come from the whole dose curve; as a rule, active = well fitted curve in the direction sought with a large enough effect; inconclusive = small, poorly fitted or top-dose-only effect, or another doubt; inactive = no such curve, though single readings can be large; an effect the other way counts as inactive or inconclusive.

SMILES | JMJD2A Tudor inh | G9a inh | HP1b chromo inh | BAZ2B inh | Sfp PPTase inh
Cc1ccc(NC(=O)CNC(=O)Cn2c(C)cc3ccccc3c2=O)cc1F | n | n | n | n | x
O=C(NCCC1=CCCCC1)c1ccc2c(c1)N(Cc1ccc(Cl)cc1)C(=O)c1ccccc1S2=O (stereo not given) | n | n | n | n | x
O=C(NC(=S)Nc1ccc(F)c([N+](=O)[O-])c1)c1ccccc1F | n | 45µM | n | n | n
Nn1cc(-c2ccccc2)nc1SCC(=O)Nc1ccc2c(c1)OCO2 | u | 71µM | n | n | n
Cc1ccc(C)n1-c1sc2c(c1C#N)CCCC2 | n | n | n | n | n
CSc1ncccc1C(=O)NNc1cc(Cl)ccc1Cl | n | 44.7µM | n | n | n
COc1cccc(/C=C2\SC(=S)N(CCCC(=O)N(CCO)c3ccccc3)C2=O)c1 | 35µM | u | n | u | n
Cc1ccc2nc(/C(C#N)=C/c3ccc(-c4ccc(F)cc4F)o3)[nH]c2c1 | u | n | n | u | x
O=C(NCCCc1ccccc1)c1ccc(-n2cncn2)c([N+](=O)[O-])c1 | n | n | n | n | x
CC(=O)c1cn(-c2ccc([N+](=O)[O-])cc2)c(=O)n(C)c1=O | n | x | n | x | x
CCn1c(/C=C/c2ccc(O)c(O)c2)nc2ccccc2c1=O | 56µM | x | u | 71µM | 79µM
O=C(O)c1ccccc1NC(=S)NC(=O)c1sc2ccccc2c1Cl | u | 10µM | n | n | 45µM
COc1ccc(CNC(=O)CN(c2ccccc2OC)S(=O)(=O)c2ccc(C)cc2)cc1 | u | u | n | n | x
CCC(=O)N1CCc2cc(Br)cc(S(=O)(=O)CCC(=O)N(C)c3cccc(C)c3)c21 | 50µM | n[12.7 µM] | u | 45µM | x
O=C(O)c1cccc(Sc2cc(Cl)ccc2C(=O)O)c1 | 89µM | n[0.501 µM] | n | 56µM | x
CCCn1c(N)c(C(=O)CSc2nnc(C3CC3)n2C2CC2)c(=O)[nH]c1=O | u | x | n | x | x
Cc1cc(C)nc(Sc2ncnc(N)c2[N+](=O)[O-])n1 | n | n[12.7 µM] | n | u | 50.1µM
Cc1nc(N)nc(N)c1/C=C/C(C)(C)c1ccc(Cl)cc1 | n | x | n | u | n
O=S(=O)(NC1CC1)c1ccc(S(=O)(=O)N(Cc2ccccn2)C2CC2)cc1 | n | 70.8µM | n | n | n
CCOC(=O)C1CCN(Cc2nc3ccc(Cl)cc3n2CCO)CC1 | 1.1µM | u | 14µM | 45µM | u
CC(C)C[C@H](NC(=O)c1[nH]cnc1C(=O)N[C@@H](C)C(=O)OC(C)(C)C)C(=O)OCc1ccccc1 | n | n | n | n | n
N#Cc1cc2c(nc1SCC(=O)N1CCCCC1)CCCCC2 | 56µM | 2.8µM | n | n | 56µM
O=C(Nc1nc(-c2ccccc2)cs1)C1COc2ccccc2O1 (stereo not given) | n | n[12.7 µM] | n | n | n
COC(=O)c1ccc(NC(=O)c2c(NCc3cccc(F)c3)sc3c2CCCC3)cc1 | u | u | n | n | x
N=c1c2c3c(sc2nc2n1CCCCC2)CCCCC3 | n | 50µM | n | n | n
SMILES | JMJD2A Tudor inh | G9a inh | HP1b chromo inh | BAZ2B inh | Sfp PPTase inh
Cc1nn(-c2ccccc2)c(C)c1C1C(C#N)=C(N)Oc2n[nH]c(C)c21 (stereo not given) | n | u | n | n | n
CCc1nnc(N/N=C/c2cc(Br)c(O)cc2O)n1N | 79µM | 50µM | n | 50µM | 50µM
CCNC(=O)C1CCN(c2nc3ccccc3nc2C(F)(F)F)CC1 | n | n | n | n | x
COc1cc(NS(=O)(=O)c2ccc(NC(=S)NC(=O)c3sc4ccccc4c3Cl)cc2)nc(OC)n1 | n | u | u | 50µM | 50µM
O=C(N/N=C/c1ccc(N2CCOCC2)cc1)c1ccc(O)cc1 | n | x | n | n | n
CC(C(=O)N(C)C1CCS(=O)(=O)C1)N1C(=O)/C(=C/c2ccco2)SC1=S (stereo not given) | 50µM | 45µM | u | 56µM | n
O=C1c2ccccc2CN1C(CO)Cc1ccccc1 (stereo not given) | n | n[12.7 µM] | n | n | n
CC(C)c1ccc(CNc2ccc3c(c2)ncn3C)cc1 | u | u | n | 40µM | n
CN=C(Nc1cccnc1)c1ccccc1 | n | n[2.33 µM] | n | n | n
CCOc1ccc(-n2c(CCc3ccccc3)n[nH]c2=S)cc1 | 16µM | u | n | n | n
CC1CC1C(=O)OCc1cc(=O)n2cc(Br)ccc2n1 (stereo not given) | n | u | n | n | n
COc1ccc(-c2noc(-c3ccc(NCCc4ccccc4)c([N+](=O)[O-])c3)n2)cc1 | n | u | n | n | x
O=C(CC(C(=O)O)c1ccc(Cl)cc1)c1ccc(Br)cc1 (stereo not given) | n | n | n | n | n
O=P(O)(O)O[C@@H]1[C@H](O)[C@H](O)[C@@H](OP(=O)(O)O)[C@H](OP(=O)(O)O)[C@H]1O | x | n | x | x | n
O=C(CCC(=O)c1cccs1)OCc1nnc(-c2ccccc2)o1 | 50µM | n[12.7 µM] | u | n | n
Cc1ccc(-c2nc3ccccc3nc2NN)cc1 | n | 35.5µM | n | n | 14.1µM
CCc1ccc(NC(=O)Cn2ccn(Cc3ccccc3OC)c(=O)c2=O)cc1 | n | n | n | n | x
CCOc1ccc(/C=C2\SC(=S)N(N3C(=O)C4CC4C3=O)C2=O)cc1 (stereo not given) | u | 40µM | n | n | n
COc1ccc(/C=N/OCC(=O)OCC(=O)N(C)c2ccccc2)cc1 | n | 50µM | n | n | x
O=Cc1c(-c2ccccc2)nc2ccccn12 | n[11.4 µM] | n | n | n | n
O=C(O)CN1C(=O)CC(c2ccccc2)CC1=O | n | x | n | n | n
COc1cc(OC)c2ccc(=O)oc2c1C(CCN1CCCC1)c1ccc(N(C)C)cc1 (stereo not given) | 56.2µM | n | n | 39.8µM | n
N#Cc1nc(COc2ccccc2)oc1N1CCCCC1 | u | u | u | u | n
COc1cccc2cc(C(=O)N(Cc3cccs3)Cc3cccs3)c(=O)oc12 | n | x | n | x | x
CC(C)OCC(O)CN1CCNCC1 (stereo not given) | 79µM | u | n | n | n
SMILES | JMJD2A Tudor inh | G9a inh | HP1b chromo inh | BAZ2B inh | Sfp PPTase inh
C#CCOCCOCCOCCNc1nc(N2CCN(C(=O)[C@H](CCCCN)n3cc(CN)nn3)CC2)nc(N2CCN(C(=O)[C@H](CCC(=O)O)n3cc([C@@H](N)CCCCN)nn3)CC2)n1 | 89µM | x | n | x | x
CC(C)CC(=O)Nc1cc(-c2ccccc2F)nn1-c1ccccc1 | n | n | n | n | x
COc1cc(/C=C2\CCc3ccccc3C2=O)cc(OC)c1OC | n | n | n | n | n
C[C@@H]1CN([C@H](C)CO)C(=O)c2cc(NC(=O)c3ccncc3)ccc2O[C@@H]1CN(C)C(=O)Nc1ccccc1 | 50µM | x | n | x | x
COc1ccc(/C=C(\C#N)C(=O)NC2CCS(=O)(=O)C2)cc1OC (stereo not given) | n | n | n | n | n
O=C(COc1ccc(S(=O)(=O)NC2CCCCC2)cc1)NCc1ccccn1 | n | n | n | n | n
O=C(CCN1C(=O)/C(=C/c2cccs2)SC1=S)Nc1ccccn1 | n | 3.2µM | n | u | n
